# Measured values as given in PubChem BioAssay (EPA / NIEHS).
# The source made the active and inactive calls. How the source made its calls: active means hit-call score of the fitted dose curve at least 0.9, where 1 is the maximum; inactive means score below 0.9.
# Legend:
# [1] = read-out: growth arrest and DNA damage 45 (GADD45A), GADD45A (gene 1647); experiment: LTEA_HepaRG_GADD45A: Life Technologies and Expression Analysis (LTEA) Assay for growth arrest and DNA damage 45 (GADD45A) using HepaRG (AID 2283458); details: mRNA level, 48 h; actives raise or lower the signal
# In short: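 Human HepaRG liver cells are treated in duplicate for 48 h with chemicals in 0.5% DMSO, highest concentration 100 uM. Expression is read by qRT-PCR and analyzed in both directions against vehicle.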
# [2] = read-out: Forkhead box O3 (FOXO3), FOXO3 (gene 2309); experiment: LTEA_HepaRG_FOXO3: Life Technologies and Expression Analysis (LTEA) Assay for Forkhead box O3 (FOXO3) using HepaRG (AID 2283459); details: mRNA level, 48 h; actives raise or lower the signal
# In short: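 Differentiated human HepaRG cells, 48 h post-plating, exposed in duplicate for 48 h in serum-free induction medium; 8-point half-log series from 100 uM in 0.5% DMSO. FOXO3 mRNA by TaqMan qRT-PCR, normalized to ACTB/GAPDH/POLR2A; bidirectional fit versus DMSO.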
# [3] = read-out: ABC Transporter (ABCB1), ABCB1 (gene 5243); experiment: LTEA_HepaRG_ABCB1: Life Technologies and Expression Analysis (LTEA) Assay for ABC Transporter (ABCB1) using HepaRG (AID 2283460); details: mRNA level, 48 h; actives raise or lower the signal
# In short: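 HepaRG cells exposed in duplicate for 48 h in serum-free induction medium to eight half-log concentrations up to 100 uM in 0.5% DMSO. ABCB1 mRNA quantified by qRT-PCR, normalised to ACTB, GAPDH and POLR2A; fitted bidirectionally versus DMSO.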
# [4] = read-out: growth arrest and DNA damage 45 (GADD45B), GADD45B (gene 4616); experiment: LTEA_HepaRG_GADD45B: Life Technologies and Expression Analysis (LTEA) Assay for growth arrest and DNA damage 45 (GADD45B) using HepaRG (AID 2283461); details: mRNA level, 48 h; actives raise or lower the signal
# In short: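 Human HepaRG monolayers receive chemicals for 48 h at eight half-log concentrations, highest 100 uM, in 0.5% DMSO. Expression is measured by TaqMan qRT-PCR and normalized to ACTB, GAPDH and POLR2A.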
# [5] = read-out: ABC Transporter (ABCC3), ABCC3 (gene 8714); experiment: LTEA_HepaRG_ABCC3: Life Technologies and Expression Analysis (LTEA) Assay for ABC Transporter (ABCC3) using HepaRG (AID 2283462); details: mRNA level, 48 h; actives raise or lower the signal
# In short: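 Transcriptional change of ABCC3 in HepaRG after 48 h treatment, determined by qRT-PCR normalized to endogenous controls. Concentrations spanned eight half-log steps to 100 uM in 0.5% DMSO.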
# [6] = read-out: ABC Transporter (ABCB11), ABCB11 (gene 8647); experiment: LTEA_HepaRG_ABCB11: Life Technologies and Expression Analysis (LTEA) Assay for ABC Transporter (ABCB11) using HepaRG (AID 2283463); details: mRNA level, 48 h; actives raise or lower the signal
# In short: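 Differentiated human HepaRG cells in serum-free induction medium, dosed in duplicate for 48 h. Eight-point half-log series from 100 uM in 0.5% DMSO; ABCB11 mRNA by qRT-PCR, normalized to ACTB, GAPDH, POLR2A, fitted bidirectionally versus DMSO.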
# [7] = read-out: ABC Transporter (ABCC2), ABCC2 (gene 1244); experiment: LTEA_HepaRG_ABCC2: Life Technologies and Expression Analysis (LTEA) Assay for ABC Transporter (ABCC2) using HepaRG (AID 2283464); details: mRNA level, 48 h; actives raise or lower the signal
# In short: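 After plating and 48 h culture, HepaRG medium is replaced with serum-free induction medium and chemicals are added (8 concentrations, max 100 uM, 0.5% DMSO) for 48 h. Total RNA then undergoes qRT-PCR for ABCC2 with housekeeping normalization.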
# [8] = read-out: Broad substrate specificity ATP-binding cassette transporter ABCG2 (Homo sapiens) (UniProt Q9UNQ0); experiment: LTEA_HepaRG_ABCG2: Life Technologies and Expression Analysis (LTEA) Assay for ABC Transporter (ABCG2) using HepaRG (AID 2283465); details: mRNA level, 48 h; actives raise or lower the signal
# In short: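 Differentiated HepaRG cells were exposed for 48 h in serum-free induction medium to 8 half-log concentrations, top 100 uM, in 0.5% DMSO. ABCG2 mRNA was measured by qRT-PCR, normalized to ACTB, GAPDH and POLR2A, with bidirectional fitting versus DMSO.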
# [9] = read-out: ATP-citrate lyase (ACLY), ACLY (gene 47); experiment: LTEA_HepaRG_ACLY: Life Technologies and Expression Analysis (LTEA) Assay for ATP-citrate lyase (ACLY) using HepaRG (AID 2283466); details: mRNA level, 48 h; actives raise or lower the signal
# In short: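 Differentiated HepaRG cells exposed 48 h in serum-free induction medium to eight half-log concentrations up to 100 uM in 0.5% DMSO, duplicates. Transcript measured by Fluidigm TaqMan qRT-PCR, normalized to ACTB, GAPDH, POLR2A; bidirectional fit versus DMSO.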
# [10] = CEETOX_H295R_TESTO: CeeTox H295R High-throughput Steroidogenesis Assay for Testosterone (TESTO) (AID 2283457); details: actives raise or lower the signal
# Method: CEETOX_H295R is a cell-based, multiplexed-readout assay that uses H295R, a human adrenal gland cell line, with measurements taken at 48 hours after chemical dosing in a 96-well plate.CEETOX_H295R_TESTO is one of 23 assay component(s) measured or calculated from the CEETOX_H295R assay. It is designed to make measurements of hormone induction, a form of inducible reporter, as detected with […] by HPLC-MS-MS technology.Data from the assay component CEETOX_H295R_TESTO was analyzed into 1 assay endpoint. This assay endpoint, CEETOX_H295R_TESTO, was analyzed with bidirectional fitting relative to DMSO as the negative control and baseline of activity. Using a type of inducible reporter, gain or loss-of-signal activity using HPLC-MS-MS was used to understand synthesis of Testosterone in H295R cell line at 48hr of chemical exposure. To generalize the intended target to other relatable targets, this assay endpoint is annotated to the steroid hormone intended target family, where the subfamily is androgens.
# Cell culture and media preparation procedures were conducted in accordance with OECD Test No. 456 guidelines, with minor modifications. H295R cells (ATCC CRL-2128) were expanded for 5 passages and frozen in batches in liquid nitrogen. Prior to the steroidogenesis assay, H295R cells were thawed and passed at least 4 times. The maximum passage was 10. Cells were maintained in a 1:1 mixture of DMEM/F12 supplemented with 5ml/L ITS+ Premix (BD Bioscience) and 12.5 ml/L Nu-Serum (BD Bioscience). After seeding cells into 96-well plates at 50-60% confluency, cells were allowed to adhere overnight. […] Test chemicals were incubated for 48 hours, then the medium was removed and split into 2 vials containing approximately 75uL each, and stored at -80 C prior to hormone analysis. For steroid quantification, media samples were shipped to OpAns, LLC (Durham, NC) on dry ice, and samples were thawed to room temperature prior to liquid-liquid extraction. Steroid hormones were extracted from media samples using methyl tertbutyl ether (MTBE). An extra derivatization with dansyl chloride was included for estrogen (estrone and estradiol) detection only. Steroid hormones were separated by HPLC, eluted using a reverse phase C18 gradient with electrospray positive ionization, followed by quantification by tandem mass spectrometry (MS/MS). Data were acquired on a MassHunter Workstation Acquisition version B03.01 (Agilent Technologies, Inc.) and processed using MassHunter Quantitative Analysis for QQQ. Accuracy was determined for each hormone analyte from 3 standards to determine upper and lower limits of quantification (ULOQ and LLOQ, respectively) using a 7-point standard curve. Precision and accuracy of the extraction and quantification methods were calculated as the percent relative standard deviation (%RSD) of the spiked standards and percent spiked standard recovered, respectively. […] Test medium was removed following chemical exposure, and cell viability was evaluated in the same wells by MTT. MTT procedures were as follows: after removal of test medium, 500 uL of 0.5 mg/ml of 3-[4,5-dimethylthiazol-2-y]2,5-diphenyltetrazoliumbromide solution was added to the cells. Following a 4-hour incubation at 37 C and 5% CO2 to allow formazan-crystal formation, the MTT solution was removed and blue formazan salt crystals were solubilized using 500uL anhydrous isopropanol with shaking for 20 minutes. Absorbance was read at 570 and 650nm using a Packard Fusion microplate reader. Background correction of absorbance units was used to determine percent change relative to controls. […] When a test chemical reduced cell viability to 20% - 70%, the test chemical was diluted 10-fold and re-evaluated, but if cell viability was <20%, then the test chemical was diluted 100-fold and re-evaluated. Test chemical dilutions were made until cell viability was >/=70%. MTT assays were also conducted for duplicates of all concentrations of chemicals tested in concentration-response studies. […]
# Chain of Broad substrate specificity ATP-binding cassette transporter ABCG2 (Homo sapiens) (Q9UNQ0 whole entry, looked up): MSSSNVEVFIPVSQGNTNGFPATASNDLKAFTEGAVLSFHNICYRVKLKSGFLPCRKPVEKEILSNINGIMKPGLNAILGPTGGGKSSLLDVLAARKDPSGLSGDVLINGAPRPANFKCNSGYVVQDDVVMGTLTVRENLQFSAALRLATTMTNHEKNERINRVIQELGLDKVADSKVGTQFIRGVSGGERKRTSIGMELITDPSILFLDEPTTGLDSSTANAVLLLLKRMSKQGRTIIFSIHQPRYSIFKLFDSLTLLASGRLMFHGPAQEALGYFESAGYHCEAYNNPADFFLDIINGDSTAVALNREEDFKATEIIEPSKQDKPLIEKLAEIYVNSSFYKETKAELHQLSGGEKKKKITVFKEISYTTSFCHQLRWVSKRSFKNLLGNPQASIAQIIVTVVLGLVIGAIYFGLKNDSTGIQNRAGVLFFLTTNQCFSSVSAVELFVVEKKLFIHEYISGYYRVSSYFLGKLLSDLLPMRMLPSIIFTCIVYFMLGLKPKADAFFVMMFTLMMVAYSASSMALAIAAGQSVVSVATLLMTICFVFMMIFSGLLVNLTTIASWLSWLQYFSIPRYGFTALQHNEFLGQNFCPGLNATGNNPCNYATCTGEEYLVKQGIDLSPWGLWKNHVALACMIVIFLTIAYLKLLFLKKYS
smiles,measurement,setting,value
CCOP(=S)(OCC)SCSC(C)(C)C,outcome,[1],inactive
same,outcome,[2],inactive
same,outcome,[3],inactive
same,outcome,[4],inactive
same,outcome,[5],inactive
same,AC50,[6],18.6 µM (active)
same,outcome,[7],inactive
same,outcome,[8],inactive
same,outcome,[9],inactive
c1ccc(-c2ccccc2)cc1,outcome,[1],inactive
same,outcome,[2],inactive
same,outcome,[3],inactive
same,outcome,[4],inactive
same,outcome,[5],inactive
same,outcome,[6],inactive
same,outcome,[7],inactive
same,outcome,[8],inactive
same,outcome,[9],inactive
NS(=O)(=O)C(F)(F)C(F)(F)C(F)(F)C(F)(F)C(F)(F)C(F)(F)C(F)(F)C(F)(F)F,outcome,[10],inactive
same,AC50,[1],29.1 µM (active)
same,AC50,[2],6.91 µM (active)
same,AC50,[3],9.25 µM (active)
same,AC50,[4],20.9 µM (active)
same,AC50,[5],12.5 µM (active)
same,AC50,[6],7.12 µM (active)
same,AC50,[7],10.1 µM (active)
same,AC50,[8],3.42 µM (active)
same,AC50,[9],16.4 µM (active)
O=C(O)C(F)(F)C(F)(F)C(F)(F)C(F)(F)C(F)(F)C(F)(F)C(F)(F)C(F)(F)F,AC50,[1],74.6 µM (active)
same,AC50,[2],50 µM (active)
same,AC50,[3],75.3 µM (active)
same,AC50,[4],16.8 µM (active)
same,outcome,[5],inactive
same,AC50,[6],90.4 µM (active)
same,AC50,[7],82.7 µM (active)
same,AC50,[8],50 µM (active)
same,outcome,[9],inactive
ClC1=C(Cl)[C@]2(Cl)[C@@H]3[C@@H](Cl)[C@H]4O[C@H]4[C@@H]3C1(Cl)C2(Cl)Cl,outcome,[1],inactive
same,outcome,[2],inactive
same,AC50,[3],6.62 µM (active)
same,outcome,[4],inactive
same,outcome,[5],inactive
same,outcome,[6],inactive
same,outcome,[7],inactive
same,AC50,[8],15.8 µM (active)
same,AC50,[9],75 µM (active)
O=C(O)C(F)(F)C(F)(F)C(F)(F)C(F)(F)C(F)(F)C(F)(F)C(F)(F)C(F)(F)C(F)(F)F,AC50,[1],85.5 µM (active)
same,outcome,[2],inactive
same,AC50,[3],85.1 µM (active)
same,outcome,[4],inactive
same,AC50,[5],88.5 µM (active)
same,AC50,[6],61 µM (active)
same,AC50,[7],94.8 µM (active)
same,outcome,[8],inactive
same,AC50,[9],76.5 µM (active)
Cc1cc(-c2ccc(N)c(C)c2)ccc1N,outcome,[1],inactive
same,AC50,[2],18 µM (active)
same,outcome,[3],inactive
same,AC50,[4],50 µM (active)
same,outcome,[5],inactive
same,AC50,[6],22.4 µM (active)
same,outcome,[7],inactive
same,outcome,[8],inactive
same,outcome,[9],inactive
Cc1cc2c3c(c1)C(c1ccccc1)=N[C@@H](NC(=O)c1ccncc1)C(=O)N3CC2,AC50,[2],50 µM (active)
same,AC50,[3],5.26 µM (active)
same,outcome,[4],inactive
same,outcome,[5],inactive
same,outcome,[6],inactive
same,outcome,[7],inactive
same,AC50,[8],10.1 µM (active)
same,AC50,[9],74.3 µM (active)
CCCCCCOC(=O)c1ccccc1C(=O)OCCCCCC,outcome,[1],inactive
same,outcome,[2],inactive
same,outcome,[3],inactive
same,outcome,[4],inactive
same,outcome,[5],inactive
same,outcome,[6],inactive
same,outcome,[7],inactive
same,outcome,[8],inactive
same,outcome,[9],inactive
C=CC(=O)NCNC(=O)C=C,outcome,[2],inactive
same,outcome,[3],inactive
same,AC50,[4],50 µM (active)
same,outcome,[5],inactive
same,AC50,[6],50 µM (active)
same,AC50,[7],16 µM (active)
same,outcome,[8],inactive
same,AC50,[9],12.7 µM (active)
Clc1ccc(C(c2ccccc2Cl)C(Cl)(Cl)Cl)cc1 (stereo unspecified),outcome,[1],inactive
same,outcome,[2],inactive
same,AC50,[3],16.9 µM (active)
same,outcome,[4],inactive
same,outcome,[5],inactive
same,AC50,[6],72.3 µM (active)
same,AC50,[7],13.2 µM (active)
same,AC50,[8],4.48 µM (active)
same,outcome,[9],inactive
CCCCCCCCCc1ccc(O)cc1,outcome,[2],inactive
same,outcome,[3],inactive
same,outcome,[4],inactive
same,outcome,[5],inactive
same,outcome,[6],inactive
same,outcome,[7],inactive
same,outcome,[8],inactive
same,outcome,[9],inactive
CCNc1nc(NC(C)C)nc(SC)n1,outcome,[10],inactive
same,outcome,[1],inactive
same,outcome,[3],inactive
same,outcome,[4],inactive
same,outcome,[5],inactive
same,AC50,[6],50 µM (active)
same,outcome,[7],inactive
same,outcome,[8],inactive
same,outcome,[9],inactive
Cc1cc(O)ccc1Cl,outcome,[1],inactive
same,outcome,[2],inactive
same,outcome,[3],inactive
same,outcome,[4],inactive
same,outcome,[5],inactive
same,outcome,[6],inactive
same,outcome,[8],inactive
same,outcome,[9],inactive
CCCN(CCC)N=O,outcome,[2],inactive
same,outcome,[3],inactive
same,outcome,[4],inactive
same,outcome,[5],inactive
same,outcome,[6],inactive
same,outcome,[7],inactive
same,outcome,[8],inactive
same,outcome,[9],inactive
